# Among all 16,000 compounds or so, about 5,700 (36%) were called active. Inconclusive results (about 24%) are left out. Calls follow the shape of the dose curve; as a rule, active = well fitted curve in the direction sought with a large enough effect; inconclusive = small, poorly fitted or top-dose-only effect, or effect the other way; inactive = no such curve, though single readings can be large or run the other way. The list shows a part of the results.
# Target: Cytochrome P450 1A2 (Homo sapiens) (UniProt P05177)
# Sequence (P05177 whole entry, looked up): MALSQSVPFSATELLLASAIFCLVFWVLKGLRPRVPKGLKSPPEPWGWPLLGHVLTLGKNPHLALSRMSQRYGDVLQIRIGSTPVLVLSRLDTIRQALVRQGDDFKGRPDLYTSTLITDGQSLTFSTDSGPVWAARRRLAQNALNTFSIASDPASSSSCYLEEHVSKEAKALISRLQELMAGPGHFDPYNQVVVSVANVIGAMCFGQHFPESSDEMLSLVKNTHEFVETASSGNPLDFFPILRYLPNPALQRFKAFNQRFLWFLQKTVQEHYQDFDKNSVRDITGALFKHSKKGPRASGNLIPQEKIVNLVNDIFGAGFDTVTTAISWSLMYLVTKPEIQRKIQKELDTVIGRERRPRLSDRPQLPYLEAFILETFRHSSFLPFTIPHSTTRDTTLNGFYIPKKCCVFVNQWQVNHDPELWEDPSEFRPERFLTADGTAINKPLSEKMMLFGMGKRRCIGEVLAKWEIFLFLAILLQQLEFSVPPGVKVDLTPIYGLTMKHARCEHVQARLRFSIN
# Assay: Cytochrome panel assay with activity outcomes
# Settings: recombinant CYP, pro-luciferin dealkylation, luminescence, p450-cyp1a2; series mostly up to 57.1 µM
# % is scaled to controls: 0 for no effect and ±100 for the full control effect.
Compound,"activity, negative = inhibition",AC50
N=C(N)n1cc(/C=N\N=C(N)N)cn1,7.8% [at 2.29 µM] (inactive),
O=S(=O)(O)/C(=C\c1ccccc1)c1ccccc1 (tested in a mixture with another compound),-29% [at 2.29 µM] (inactive),
c1ccc2c([C@@H]3CCN(CCN4CCOCC4)C3)c[nH]c2c1,-9.42% [at 11.4 µM] (inactive),
O=c1c(O)c(-c2cc(O)c(O)c(O)c2)oc2cc(O)cc(O)c12,,2000 nM (active)
COc1cc(CCN)c(OC)c(OC)c1,,3160 nM (active)
Oc1ccc2c3c1O[C@@H]1c4[nH]c5c(c4C[C@@]4(O)[C@@H](C2)N(CC2CC2)CC[C@]314)C[C@]1(O)[C@@H]2Cc3ccc(O)c4c3[C@@]1(CCN2CC1CC1)[C@H]5O4,,inactive
CCN1CCN(S(=O)(=O)c2ccc(Cl)nc2)CC1,,inactive
C[C@]12N[C@@H](Cc3ccccc31)c1ccccc12,,inactive
C=C1[C@@H](O)C2C=CC[C@H](C)C(=O)[C@@](C)(O)C=C[C@@H](OC(C)=O)[C@@]23C(=O)N[C@H](Cc2ccccc2)[C@@H]3[C@@H]1C (some centres undefined),,inactive
COc1cc(-c2ccc(=O)[nH]n2)ccc1OC(F)F,,2510 nM (active)
COc1cc2c(cc1OC)[C@]13CC[N@+]4(C)CC5=CCO[C@H]6CC(=O)N2[C@@H]1[C@@H]6[C@@H]5C[C@]34O,-11.4% [at 2.29 µM] (inactive),
CO[C@@H](C)[C@](O)(C(=O)OCC1=CCN2CC[C@@H](O)[C@H]12)C(C)C,,inactive
C[N+]1(C)CCc2cc3c(cc2[C@@H]1[C@@H]1OC(=O)c2c1ccc1c2OCO1)OCO3,,inactive
Cn1cc(C(=O)C(=O)N[C@H]2CN3CCC2CC3)c2ccccc21,,15800 nM (active)
C=CCN1C(=O)c2ccccc2Sc2ccc(C(=O)N3CCC4(CC3)OCCO4)cc21,,inactive
CNCC/C=C\c1cccnc1,,inactive
NS(=O)(=O)C[C-]1C=C[CH]([Sb-]([Cl])([Cl])([Cl])([Cl])[Cl])C=C1.c1ccncc1 (centres undefined),-15.1% [at 11.4 µM] (inactive),
C[C@@H](N)Cn1ccc2cc(F)c(Cl)cc21,,50.1 nM (active)
Cn1c[n+](C)cc1C(O)c1ccccc1 (centres undefined),,inactive
COC(=O)NC/C=C\c1nc(CC/C=C\C(=O)O[C@H]2C[C@H]3CC(=O)O[C@@H](/C=C\CC(C)C)C[C@@H]4CC[C@H](C)[C@H](C[C@@H](OC)C[C@H](C2)O3)O4)co1,3.2% [at 11.4 µM] (inactive),
C[C@@]12CC[C@H](O)C[C@@H]1CC[C@H]1[C@H]2CC[C@@]2(C)[C@@H](C3=CC(=O)OC3)CC[C@]12O,,inactive
Cn1c(O)c(C(c2ccccn2)c2c(O)n(C)c(=S)n(C)c2=O)c(=O)n(C)c1=S,,inactive
CO[C@H]1[C@H](O)[C@H](O[C@@H]2[C@H](Oc3cccc4c(O)c5c(=O)oc6ccc(C)c7c(=O)oc(c34)c5c67)O[C@@H](C)[C@H](O)[C@H]2O)O[C@@H](C)[C@@H]1O,-16.6% [at 11.4 µM] (inactive),
Cc1cc(C)cc(NC(=S)NC2CC3CCC(C2)N3Cc2ccco2)c1 (centres undefined),,inactive
O=C(Nc1cccc(F)c1)N1CC2(CCNCC2)C1,,inactive
Cc1c2cc[n+](CCN3CCCCC3)cc2c(C)c2c1[nH]c1ccc(O)cc12,,2510 nM (active)
NCC1(CC(=O)O)CCCCC1,,inactive

Compound,"activity, negative = inhibition",AC50
C=C(C)[C@H]1CC[C@]2(CO)CC[C@]3(C)[C@@H](CC[C@H]4[C@@]5(C)CC[C@@H](O)C(C)(C)[C@@H]5CC[C@@]43C)[C@H]12,,inactive
COc1ccc2[nH]c3c(c2c1)CCNC3,,3160 nM (active)
COC(=O)Nc1nc2ccc(Sc3ccccc3)cc2[nH]1,,794 nM (active)
C[C@H]1CC[C@@]2(NC1)O[C@@H]1C[C@H]3[C@@H]4CC[C@@H]5C[C@@H](O)CC[C@@]5(C)[C@@H]4CC[C@]3(C)[C@@H]1[C@@H]2C,,inactive
N#CCCCC[N+]12CN3CN(CN(C3)C1)C2,15% [at 2.29 µM] (inactive),
N[C@@H](CP(=O)(O)O)C(=O)O,-12.6% [at 11.4 µM] (inactive),
COc1ccc2c(c[n+](C)c3c4cc5c(cc4ccc23)OCO5)c1OC,,10000 nM (active)
NC[C@H](O)c1ccc(O)cc1,,inactive
CN1CCc2cccc(Cl)c2CC1,,inactive
O=C(Oc1ccccc1)N1CCC2(CCN(Cc3ccccc3)CC2)CC1,,inactive
CN1CCN(c2ncc3ncc(=O)n(C)c3n2)CC1,,12600 nM (active)
C[C@]12CC[C@@H]3C(=CCc4cc(O)ccc43)[C@@H]1CCC2=O,,10000 nM (active)
CC(NCc1ccc(Cl)cc1)C(O)c1ccccc1 (centres undefined),,14100 nM (active)
C[N+](C)(C)CC#CCN1CCCC1=O,,inactive
C[N+]1(C)[C@@H]2CC[C@H]1CC(OC(=O)c1c[nH]c3ccccc13)C2 (some centres undefined),,inactive
O=[N+]([O-])c1cc(-c2ccc([As](=O)(O)O)cc2)ccc1[As](=O)(O)O,-10.9% [at 2.29 µM] (inactive),
C/C=C1\C[C@H](C)[C@@](O)(CO)C(=O)OCC2=CCN3CC[C@@H](OC1=O)[C@@H]23,,inactive
Cc1cc2c(C(F)(F)F)cc(=O)oc2c2c1NCCC2,,100 nM (active)
c1ccc(CN2CC[C@@]3(CCCNC3)C2)cc1,,inactive
CCCN1CCC[C@@H]2Cc3nc(N)ncc3C[C@H]21,,inactive
CC(=O)O[C@H]1CC[C@@]2(C)C(=CC[C@@H]3[C@H]2CC[C@]2(C)C(=O)CC[C@H]32)C1,,inactive
Oc1ccc([C@H](O)[C@@H]2CCCCN2)cc1O,-3.47% [at 11.4 µM] (inactive),
Nc1nc(N)c(Cn2ccnc2)c(=O)[nH]1,-19.7% [at 11.4 µM] (inactive),
CCOP(=O)(OCC)C(NC(=O)C(Cl)Cl)C(Cl)(Cl)Cl (centres undefined),,inactive
C[C@@H]1CC[C@@H]2N(C1)C[C@H]1[C@@](O)([C@H](O)C[C@]3(O)[C@H]4CC[C@H]5[C@]6(O)O[C@]4(C[C@]13O)[C@@]5(C)CC[C@@H]6O)[C@@]2(C)O,-15.8% [at 11.4 µM] (inactive),
CC[C@H](C)C(=O)O[C@@H]1[C@H](O)[C@@H]2[C@H](CN3C[C@@H](C)CC[C@@H]3[C@@]2(C)O)[C@@H]2C[C@@]34O[C@@]5(O)[C@@H](OC(=O)[C@](C)(O)CC)CC[C@@]3(C)[C@H]5[C@H](OC(C)=O)[C@@H](OC(C)=O)[C@H]4[C@]12O,,inactive
COc1ccc(C(=O)NC2CC3CCCC(C2)N3CC(C)C)cc1OC (centres undefined),,inactive
